# Measurements as given in PubChem BioAssay AID602448 (National Center for Advancing Translational Sciences (NCATS), 2012).
# The source made the active and inactive calls.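 How the source made its calls: active means max inhibition of at least 60%; inconclusive means max inhibition above 30% but below 60%; inactive means max inhibition of 30% or less.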
# Target: Follicle-stimulating hormone receptor (Homo sapiens) (UniProt P23945)
# Experiment: qHTS for antagonists of the Thyroid Stimulation Hormone Receptor: Hit Validation with Follickle Stimulating Hormone Receptor (FSHR)
# Settings: FSHR-expressing cells, cAMP HTRF, antagonist counterscreen; hits give high values
# Text: The thyroid-stimulating hormone receptor (TSHR) is a member of the 7 trans-membrane-spanning receptor (7TMR) family of cell surface receptors. TSHR-mediated hyperthyroidism is important in thyroid pathology. The development of small molecule antagonists of TSHR may lead to therapeutic approaches for TSHR-mediated hyperthyroidism caused by constitutively activating mutations or stimulating auto-antibodies associated with Graves' disease. Graves' disease is the leading cause of hyperthyroidism and is caused by autoantibodies that stimulate TSHR (TsAbs) causing thyroid growth and unregulated overproduction of thyroid hormones and existing treatments have liabilities (agranulocytosis). In addition, TSHRs are known to be expressed in multiple extrathyroidal tissues including bone, brain, kidney, testis, fat and cells of the immune system but the role of the TSHR in these tissues is not clear. Therefore, TSHR antagonists/inverse agonists could be used as probes of extrathyroidal TSHR function. Finally, TSHR inverse agonists, which are a subclass of antagonists that inhibit agonist-independent (or basal or constitutive) TSHR signaling, could be used to inhibit TSH-independent signaling in patients with recurrent or metastatic thyroid cancer who are receiving thyroid hormone to suppress TSH. […]
# Chain of Follicle-stimulating hormone receptor (Homo sapiens) (P23945 whole entry, looked up): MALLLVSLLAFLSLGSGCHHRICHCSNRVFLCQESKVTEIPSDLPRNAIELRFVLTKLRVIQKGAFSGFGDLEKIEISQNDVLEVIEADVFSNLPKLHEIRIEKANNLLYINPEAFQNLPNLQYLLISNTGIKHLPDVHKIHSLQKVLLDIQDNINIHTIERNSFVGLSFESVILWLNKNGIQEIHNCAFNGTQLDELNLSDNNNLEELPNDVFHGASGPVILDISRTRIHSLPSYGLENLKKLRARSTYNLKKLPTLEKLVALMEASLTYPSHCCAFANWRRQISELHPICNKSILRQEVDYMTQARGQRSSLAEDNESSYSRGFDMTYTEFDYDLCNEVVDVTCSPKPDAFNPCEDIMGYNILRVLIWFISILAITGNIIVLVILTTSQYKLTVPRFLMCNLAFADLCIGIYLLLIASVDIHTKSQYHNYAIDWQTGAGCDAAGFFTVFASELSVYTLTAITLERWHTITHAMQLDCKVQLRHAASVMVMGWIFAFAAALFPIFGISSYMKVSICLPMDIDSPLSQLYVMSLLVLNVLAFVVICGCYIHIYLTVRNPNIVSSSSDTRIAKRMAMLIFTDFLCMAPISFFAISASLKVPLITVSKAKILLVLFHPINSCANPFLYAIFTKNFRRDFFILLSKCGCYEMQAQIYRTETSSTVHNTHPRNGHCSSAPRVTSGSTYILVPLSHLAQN
structure (smiles),measurement,value
COC(=O)C1=C(c2ccc(-c3ccccc3)c(F)c2)C[C@@H]2CC[C@H]1N2C(=O)NCCOc1ccccc1,max inhibition,79.5% (active)
